This is part of a sample that, as a whole, favours compounds with a hit. Of some 83,000 tested, about 20% had one in any assay.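 The test compound was applied at a single concentration to cells in 96-well plates for 48 hours, and percent growth was recorded.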 Unmarked numbers belong to inactive results. The source made the active and inactive calls. How the source made its calls: active means growth percent below 10; inactive means the rest.
Tests used:
Test in all cases: NCI-60 one-dose screen, 48 h (100 = growth as untreated, 0 = no growth, -100 = all killed)
Details in all cases: 10 µM unless noted
HCT-15 colon = test system: HCT-15 colon
HT29 colon = test system: HT29 colon
SNB-75 CNS = test system: SNB-75 CNS
SNB-19 CNS = test system: SNB-19 CNS
U251 CNS = test system: U251 CNS
PC-3 prostate = test system: PC-3 prostate
SK-MEL-5 melanoma = test system: SK-MEL-5 melanoma
UACC-62 melanoma = test system: UACC-62 melanoma
LOX IMVI melanoma = test system: LOX IMVI melanoma
SK-MEL-28 melanoma = test system: SK-MEL-28 melanoma
SK-MEL-2 melanoma = test system: SK-MEL-2 melanoma
EKVX NSCLC = test system: EKVX NSCLC
SN12C renal = test system: SN12C renal
UO-31 renal = test system: UO-31 renal
TK-10 renal = test system: TK-10 renal
ACHN renal = test system: ACHN renal
CAKI-1 renal = test system: CAKI-1 renal
A498 renal = test system: A498 renal
CCRF-CEM leukemia = test system: CCRF-CEM leukemia
MOLT-4 leukemia = test system: MOLT-4 leukemia

Row | Compound | growth (HCT-15 colon) | growth (HT29 colon) | growth (SNB-75 CNS) | growth (SNB-19 CNS) [%] | growth (U251 CNS) | growth (PC-3 prostate) | growth (SK-MEL-5 melanoma) [%] | growth (UACC-62 melanoma) [%] | growth (LOX IMVI melanoma) | growth (SK-MEL-28 melanoma) [%] | growth (SK-MEL-2 melanoma) [%] | growth (EKVX NSCLC) [%] | growth (SN12C renal) [%] | growth (UO-31 renal) [%] | growth (TK-10 renal) | growth (ACHN renal) [%] | growth (CAKI-1 renal) | growth (A498 renal) | growth (CCRF-CEM leukemia) | growth (MOLT-4 leukemia)
1 | Cc1[nH]c(C(=O)Nc2ccc(C(=O)NCCN)cc2OC(C)C)c(Cl)c1Cl | 34.3% | 2.87% (active) | 78.4% | 52 | -21.4% (active) | 45% | 71.2 | 84 | -95.1% (active) | 70.9 | 98.6 | 87.6 | 48.1 | 57.1 | -21.6% (active) | 40.7 | 14.2% | 67.4% | -10.5% (active) | -27.7% (active)
2 | CC(=O)c1ccc(Nc2nc(C(C)=O)c(C)s2)cc1 | 97.4% | 100% | 73.6% | 97.5 | 100% | 95.3% | 99.9 | 96.1 | 99.9% | 103 | 105 | 93.2 | 103 | 92.1 | 112% | 100 | 88.2% | -17.9% (active) | 90.9% | 100%
3 | S=c1nc(-c2ccccc2)oc(=NC2CCCCC2)n1C1CCCCC1 | 16.1% | 49.5% | 68.2% | 28.7 | 18.8% | 3.69% (active) | 66.1 | 70.9 | 30.1% | 107 | 37.9 | 24.4 | 67.9 | 46.5 | 32.8% | 15.4 | 75.4% | 86.8% | -6.7% (active) | 0.447% (active)
4 | COc1ccc(N)c(N)c1 | 101% | 104% | 85.7% | 96.7 | 107% | 99.4% | 105 | 93.6 | 99.3% | 111 | 121 | 105 | 100 | 75.3 | 113% | 97.3 | 94.4% | 95.1% | 83.1% | 96.2%
5 | CCOC(=O)C1=C(N)Oc2c(sc3c(C)cccc23)C1c1ccc(OC)cc1 (stereo not given) | 21.7% | 84.7% | -3.57% (active) | 28.8 | 26.6% | 28.7% | 52.5 | 17 | 32.3% | 46.5 | 22.9 | 88.5 | 39.7 | 41.5 | 110% | 34 | 5.78% (active) | 4.89% (active) | 24.3% | 29.4%
6 | CCCCCCNC(=O)Oc1ccc(/C(=C(\C)c2ccc(Cl)cc2)c2ccc(OCCN(CC)CC)cc2)cc1 | 1.93% (active) | -14.2% (active) | 77.2% | 74.5 | 41.7% | 56.7% | 51.9 | 73.3 | 44.2% | 66 | 95.6 | 73.6 | 76.2 | 41.8 | 85% | 85.6 | 89.9% | 93.7% | 54.6% | 35.3%
7 | CN(C(=O)NCc1cccc(F)c1Cl)[C@H](COC(=O)Nc1cc2ccccc2cn1)CC(O)CO (stereo not given in full) | 101% | 99.4% | -21.4% (active) | 97.2 | 74% | 80.8% | 103 | 106 | 61.9% | 119 | 113 | 77.4 | 86.1 | 51.8 | 101% | 107 | 25.8% | 54.7% | 64.9% | 94.9%
